Results: the supplement of paper PMC7156485
Values joined by “and” are separate entries in the source; they are usually repeats but may differ in a detail not shown here. Equal entries are not always repeated. Structures can show the parent of a compound that is named as a salt. ± gives the standard deviation of the averaged measurements.

Columns and labels:
Details in all cases: concentration: 10 µM; 24 h
HCC1569 [1] = assay: cell number relative to DMSO (% of DMSO); higher = more cells (less growth inhibition / toxicity)
In short: (§1)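 For HCC1569 and TDF cells, compounds at 10 µM were applied for 24 h at 37 °C in triplicate in 384-well plates. Cells were fixed in 3.7% formaldehyde, stained for H1.0 and with DAPI, and imaged at ×10 over six fields per well. The endpoint, H1.0 nuclear intensity or cell number, is shown as percent of the plate control using the median of replicates. Positional effects were smoothed for HCC1569 only.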

TDF [2] = assay: as above
In short: as §1

TDF [3] = assay: H1.0 immunofluorescence intensity relative to DMSO (% of DMSO); higher = stronger H1.0 induction, active = 120 or more
In short: as §1

HCC1569 [4] = assay: H1.0 immunofluorescence intensity relative to DMSO (% of DMSO); higher = stronger H1.0 induction, active = 140 or more
In short: as §1
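Throughout, for H1.0 immunofluorescence intensity relative to DMSO: TDF is a line of transformed human dermal fibroblasts of mesenchymal origin.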
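Throughout, for cell number relative to DMSO: TDF denotes transformed human dermal fibroblasts of mesenchymal origin.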

Row | SMILES | cell number (HCC1569 [1]) | cell number (TDF [2]) | H1.0 immunofluorescence intensity (TDF [3]) | H1.0 immunofluorescence intensity (HCC1569 [4])
1 | COc1cc(C(=O)c2ccc3ncccc3c2)cc(OC)c1OC [quinolin-6-yl(3,4,5-trimethoxyphenyl)methanone] | 59.6 | 8.78 | 209 (active) | 167 (active)
2 | O=C(O)C=CC(=O)O.c1cnc(N2CCN(Cc3ccc4c(c3)OCO4)CC2)nc1 [Piribedil maleate] | 101 | 116 | 93.8 (inactive) | 79.7 (inactive)
3 | Cc1cccc(C)c1OCC(N)C(C)C.I (stereo not given) | 103 | 108 | 91.3 (inactive) | 94.3 (inactive)
4 | CN(C)CCC(c1ccc(Cl)cc1)c1ccccn1.O=C(O)C=CC(=O)O (racemic) | 96.1 | 107 | 103 (inactive) | 94.5 (inactive)
5 | CN(C)C(=N)N=C(N)N [Metformin] | 100 | 94 | 95.9 (inactive) | 101 (inactive)
6 | C=C(c1ccc(C(=O)O)cc1)c1cc2c(cc1C)C(C)(C)CCC2(C)C [Bexarotene] | 104 | 103 | 84 (inactive) | 111 (inactive)
7 | S=C(Nc1ccccc1)Nc1nccs1 [1-Phenyl-3-(2-thiazolyl)-2-thiourea] | 95.5 | 86.9 | 99.5 (inactive) | 102 (inactive)
8 | CC(=O)OC1(C(C)=O)CCC2C3C=C(Cl)C4=CC(=O)C5CC5C4(C)C3CCC21C (stereo not given) [Cyproterone acetate] | 91.8 | 99.8 | 92.2 (inactive) | 98.5 (inactive)
9 | CCC(=O)Nc1ccc2ncnc(Nc3cccc(Br)c3)c2c1 | 89.4 | 105 | 93.1 (inactive) | 128 (inactive)
10 | Cc1ccc(S(=O)(=O)NC(Cc2ccccc2)C(=O)CCl)cc1 [N-p-Tosyl-L-phenylalanine chloromethyl ketone] | 85.5 | 84.6 | 102 (inactive) | 113 (inactive)
11 | CC(=O)O.O=C(O)c1ccc2c3c1cccc3c(=O)n1c3ccccc3nc21 | 99.7 | 89.6 | 91.3 (inactive) | 105 (inactive)
12 | CC(C)CCC[C@@H](C)[C@H]1CC[C@H]2[C@@H]3CC(=O)[C@H]4C[C@@H](O)CC[C@]4(C)[C@H]3CC[C@]12C [(3beta,5alpha)-3-hydroxycholestan-6-one] | 105 | 92.5 | 98.5 (inactive) | 98.6 (inactive)
13 | CC1=CC(=O)c2ccccc2C1=O [Menadione] | 99.9 | 82.8 | 106 (inactive) | 91.9 (inactive)
14 | CCCCCCCCCCCC=CCCCCCC(=O)O [7(Z)-Nonadecenoic acid] | 97.8 | 104 | 101 (inactive) | 96.9 (inactive)
15 | Cl.Cl.Fc1ccc(C(c2ccc(F)cc2)N2CCN(CC=Cc3ccccc3)CC2)cc1 [Flunarizine dihydrochloride] | 101 | 110 | 89.1 (inactive) | 97.3 (inactive)
16 | O=[N+]([O-])c1ccc(Nc2nc(N3CCOCC3)nc(N3CCOCC3)n2)cc1 | 96.5 | 99 | 95.8 (inactive) | 102 (inactive)
17 | CS(=O)(=O)N1CCN(Cc2cc3nc(-c4cccc5[nH]ncc45)nc(N4CCOCC4)c3s2)CC1 | 57.3 | 77.8 | 85.3 (inactive) | 137 (inactive)
18 | CCC1C(=O)OCC1Cc1cncn1C.Cl (single isomer, unassigned; (+)) [(+)-Pilocarpine hydrochloride] | 97.7 | 93.1 | 102 (inactive) | 101 (inactive)
19 | CS(=O)c1ccc(-c2nc(-c3ccc(F)cc3)c(-c3ccncc3)[nH]2)cc1 (stereo not given) | 92.7 | 107 | 98 (inactive) | 104 (inactive)
20 | Cc1[nH]c(=O)c(C#N)cc1-c1ccncc1 [Milrinone] | 103 ± 3.6 | 108 ± 13 | 92.3 (inactive) | 103 (inactive)
21 | CC(C(O)c1ccc(O)cc1)N1CCC(Cc2ccccc2)CC1 (stereo not given) [Ifenprodil tartrate] | 104 | 102 | 94.5 (inactive) | 98.5 (inactive)
22 | C=C(C)C1CC=C(C(=O)O)CC1 (stereo not given) [Perillic acid] | 102 | 98.7 | 96.4 (inactive) | 92.9 (inactive)
23 | Cc1nc2sccn2c(=O)c1CCN1CCC(=C(c2ccc(F)cc2)c2ccc(F)cc2)CC1 [Ritanserin] | 101 | 111 | 88.8 (inactive) | 105 (inactive)
24 | CC(N)C12CC3CC(CC(C3)C1)C2 (stereo not given) [Rimantadine] | 99.7 | 107 | 93.4 (inactive) | 112 (inactive)
25 | CCCCCC=CCC=CCCCCCCCCCC(=O)O [Eicosadienoic acid] | 103 ± 1.2 | 92.6 ± 7.5 | 100 (inactive) | 96.4 (inactive)

Row | SMILES | cell number (HCC1569 [1]) | cell number (TDF [2]) | H1.0 immunofluorescence intensity (TDF [3]) | H1.0 immunofluorescence intensity (HCC1569 [4])
26 | O=[N+]([O-])c1cc(S(=O)(=O)Nc2ccc(O)c3ccccc23)ccc1Cl [4-chloro-N-(4-hydroxy-1-naphthyl)-3-nitrobenzenesulfonamide] | 85.3 | 76.6 | 106 (inactive) | 115 (inactive)
27 | Cl.NC12CC3CC(CC(C3)C1)C2 [Amantadine hydrochloride] | 107 | 109 | 104 (inactive) | 98.4 (inactive)
28 | CC(C)(C)c1ccc(S(=O)(=O)NCc2ccc(C(=O)Nc3cccnc3)cc2)cc1 | 98.2 | 108 | 86.8 (inactive) | 107 (inactive)
29 | CNCCC(Oc1ccc(C(F)(F)F)cc1)c1ccccc1.Cl (stereo not given) [Fluoxetine hydrochloride] | 93.1 | 85.7 | 108 (inactive) | 122 (inactive)
30 | CC(C)(C)c1cnc(CSc2cnc(NC(=O)C3CCNCC3)s2)o1 | 105 | 102 | 95 (inactive) | 100 (inactive)
31 | CCCCCCCCCCCCCCCCn1cc[n+](Cc2ccccc2)c1C.[I-] [eEF-2 Kinase Inhibitor, NH125] | 36.6 | 38.9 | 152 (active) | 101 (inactive)
32 | NC/C=C/C(=O)O [(E)-4-amino-2-butenoic acid] | 97.2 | 105 | 93.2 (inactive) | 99.6 (inactive)
33 | CC(C)N(CCC(=O)c1ccc2ccccc2c1)Cc1ccccc1.Cl [JAK3 Inhibitor IV] | 101 | 97 | 96.1 (inactive) | 110 (inactive)
34 | CCCCCCC=CC=CCCCCCCCC(=O)O [9(Z), 11(Z)-octadecadienoic acid] | 99.8 | 108 | 107 (inactive) | 103 (inactive)
35 | Cc1cc(C(C)(C)C)cc(C)c1CC1=NCCN1.Cl [Xylometazoline hydrochloride] | 97.5 | 93.3 | 98.3 (inactive) | 110 (inactive)
36 | NC(CO)C(=O)NNCc1ccc(O)c(O)c1O (stereo not given) [Benserazide] | 95.2 | 82 | 101 (inactive) | 97.6 (inactive)
37 | CC(CSC(=O)c1ccccc1)C(=O)N1CC(Sc2ccccc2)CC1C(=O)[O-].CC(CSC(=O)c1ccccc1)C(=O)N1CC(Sc2ccccc2)CC1C(=O)[O-].[Ca+2] (stereo not given) | 106 | 119 | 93.2 (inactive) | 95.4 (inactive)
38 | CC1OC(Oc2c(-c3ccc(O)c(O)c3)oc3cc(O)cc(O)c3c2=O)C(O)C(O)C1O (stereo not given) [Quercitrin] | 97.5 | 106 | 101 (inactive) | 99.1 (inactive)
39 | CN(C)CCCC1(c2ccc(F)cc2)OCc2cc(C#N)ccc21 (stereo not given) [Citalopram] | 103 | 114 | 91.3 (inactive) | 100 (inactive)
40 | COC(=O)CNC(=O)C(=O)OC [methyl 2-(2-methoxy-2-oxoethylamino)-2-oxoacetate] | 96.5 | 109 | 99.2 (inactive) | 101 (inactive)
41 | Cl.O=S(=O)(c1cccc2c(Cl)cccc12)N1CCCNCC1 | 99 and 96.6 | 104 | 103 (inactive) and 93.2 (inactive) | 105 (inactive) and 97.4 (inactive)
42 | CN1CCN(CCCN2c3ccccc3Sc3ccc(C(F)(F)F)cc32)CC1.Cl.Cl [Trifluoperazine.2HCl] | 94.5 | 108 | 97 (inactive) | 122 (inactive)
43 | Clc1ccc2c(c1)CCc1cccnc1C2=C1CCNCC1 [Desloratadine] | 98.1 | 102 | 109 (inactive) | 108 (inactive)
44 | CCc1nc(-c2cccc(C)c2)c(-c2ccnc(NC(=O)c3ccccc3)c2)s1 | 88.3 | 84.4 | 87.8 (inactive) | 120 (inactive)
45 | CC1(C)CCC(C)(C)c2cc(C(=O)Nc3ccc(C(=O)O)cc3)ccc21 | 101 | 104 | 91.8 (inactive) | 109 (inactive)
46 | O=C1NC(=O)c2c1c1c3ccccc3[nH]c1c1[nH]c3cc(Br)ccc3c21 [Cdk4 Inhibitor] | 74.2 | 63.5 | 91.2 (inactive) | 208 (active)
47 | CC(=O)C1CCC2C3CC=C4CC(O)CCC4(C)C3CCC12C (stereo not given) [Pregnenolone] | 102 | 102 | 95.7 (inactive) | 112 (inactive)
48 | NCC1CCC(C(=O)O)CC1 (stereo not given) [Tranexamic acid] | 99.5 | 104 | 87.9 (inactive) | 111 (inactive)
49 | Nc1cc(=O)nc(N)[nH]1 [2,6-Diamino-4-pyrimidinone] | 99.3 | 104 | 93.6 (inactive) | 97.1 (inactive)
50 | COC1C=COC2(C)Oc3c(C)c(O)c4c(O)c(cc(O)c4c3C2=O)NC(=O)C(C)=CC=CC(C)C(O)C(C)C(O)C(C)C(OC(C)=O)C1C (stereo not given) | 103 | 105 | 97.7 (inactive) | 103 (inactive)
